Most compounds without a hit are left out; they make up all but 21% or so of the library.
NS1 function inh: inhibitors of influenza NS1 protein function; Potency, µM (doses to about 46.1 µM), without a hit: at the highest dose activity, positive = more growth; actives 0.4% (n = 270,000); AID 2326; calls by dose curve; also: potency is read from the fitted curve at half-maximal effect; actives are rising curves; nearly all actives have a fitted effect of over 50% in size
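S. cerevisiae expressing influenza A NS1, grown in glucose, washed, then diluted 1:100 into pH 6.0 -URA galactose medium with 23 nl compound. Growth recovery read as OD600; NS1-free strain serves as control.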
CHX counter: affects cycloheximide protein synthesis inhibition readout, counter-screen; cell reporter, cycloheximide protein synthesis inhibition counterscreen; max response, %; actives 12% (n = 300,000); AID 2314; in the data active = max response mostly above about 13%, no sharp cut-off; inactive = mostly below about 14%; also: read at 38.3 µM for the half of the compounds with a filed dose; 0% is about no effect
Pf growth 96h: P. falciparum growth inhibition at 96 hours; Potency, µM (titrated, usually from 28.7 µM), for inactives: at the top dose activity change, negative = inhibition, actives largely listed as inhibitors; AID 504834; P. falciparum luciferase reporter growth, 96 h; actives 6.9% (n = 320,000); also: potency is read from the fitted curve at half-maximal effect; % is scaled to controls: 0 for no effect and ±100 for the full control effect
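Luminescence readout: decreased luciferase signal marks inhibited growth of reporter-expressing P. falciparum in infected red cells (2% hematocrit, 0.05% parasitemia final), exposed to compound two generations (96 h, 37 C, 5% CO2).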
Pf growth 48h: inhibits P. falciparum growth in the first generation, 48 h | actives 5.9% (n = 310,000) | P. falciparum luciferase growth in erythrocytes, 48 h | Potency, µM (titrated, usually from 28.7 µM), inactives show at the highest dose activity change, negative = inhibition, actives largely listed as inhibitors | AID 504832; also: potency is read from the fitted curve at half-maximal effect; % is scaled to controls: 0 for no effect and ±100 for the full control effect
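Luciferase-expressing P. falciparum in infected erythrocytes (2% hematocrit, 0.1% parasitemia final) in RPMI 1640/0.5% Albumax were exposed to compound for 48 hours at 37 C, 5% CO2; growth read as luminescence.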
Sm TGR inh: blocks Schistosoma mansoni thioredoxin glutathione reductase. Q962Y6. purified TGR, DTNB reduction, TNB absorbance 405 nm. Potency, µM (series often up to 114 µM), inactives show top-dose activity change, negative = inhibition, usual class: inhibitors. actives 3% (n = 360,000). AID 485364; also: potency is read from the fitted curve at half-maximal effect; % is scaled to controls: 0 for no effect and ±100 for the full control effect; nearly all actives have a fitted effect of over 60% in size
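Kinetic colorimetric format: TGR-catalysed, NADPH-driven DTNB reduction monitored via TNB absorbance. Enzyme dispensed at 20 nM; compound exposure 15 min at room temperature before reaction start.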
Shiga inhibitor: blocks Shiga toxin action in Vero cells; inhibition, % at 38.7 µM; Vero cells, Shiga toxin protein synthesis inhibition reporter; actives 9.2% (n = 290,000); in the data active = inhibition mostly above about 28%, no sharp cut-off; inactive = mostly below about 43%; also: 0% is about no effect
CLK4 cf ADPGlo: confirmation of inhibitors of human CDC-like kinase 4; shares compounds with Pf growth 48h; recombinant Clk4, RS peptide, ADP-Glo luminescence; Potency, µM (doses to about 80 µM), for inactives: at the top dose activity, negative = inhibition, hits mostly inhibitors; actives 80% (n = 65)
Target sequence (Q9HAZ1 whole entry, looked up): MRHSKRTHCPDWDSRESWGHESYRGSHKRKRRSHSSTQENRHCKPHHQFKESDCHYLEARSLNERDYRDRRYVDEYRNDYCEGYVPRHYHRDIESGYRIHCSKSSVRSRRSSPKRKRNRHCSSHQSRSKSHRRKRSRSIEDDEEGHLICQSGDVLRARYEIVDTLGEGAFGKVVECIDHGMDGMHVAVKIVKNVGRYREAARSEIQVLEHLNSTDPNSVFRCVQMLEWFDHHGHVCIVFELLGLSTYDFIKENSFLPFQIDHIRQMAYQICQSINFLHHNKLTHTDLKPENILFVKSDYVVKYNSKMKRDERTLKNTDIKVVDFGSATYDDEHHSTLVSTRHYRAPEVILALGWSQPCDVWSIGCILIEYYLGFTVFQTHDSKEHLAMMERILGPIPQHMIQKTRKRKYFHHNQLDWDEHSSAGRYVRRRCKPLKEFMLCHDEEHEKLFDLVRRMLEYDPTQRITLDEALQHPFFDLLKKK
CLK4 ADP FP: CLK4 (human) inhibition, Transcreener FP confirmation; shares compounds with Pf growth 48h; recombinant Clk4, ADP Transcreener FP, RS peptide; Potency, µM (doses to about 80 µM), for inactives: at the top dose activity, negative = inhibition, hits mostly inhibitors; actives 70% (n = 65)
An asterisk follows results filed as active; ? = inconclusive; . = no result shown. Unless noted, calls follow the shape of the dose curve; as a rule, active = well fitted curve in the direction sought with a large enough effect; inconclusive = small, poorly fitted or top-dose-only effect, or another doubt; inactive = no such curve, though single readings can be large; an effect the other way counts as inactive or inconclusive.

SMILES	NS1 function inh	CHX counter	Pf growth 96h	Pf growth 48h	Sm TGR inh	Shiga inhibitor	CLK4 cf ADPGlo	CLK4 ADP FP
COc1cccc(-c2ccc3ncnc(NCc4cccc(F)c4)c3c2)c1	.	.	3.7µM*	6.57µM*	-0.5%	.	0.631µM*	0.891µM*
Cn1ccc2cc(-c3ccc4ncnc(NCc5cccnc5)c4c3)ccc21	.	.	2.62µM*	1.85µM*	-1.3%	.	10µM*	14.1µM*
COc1cccc(-c2ccc3ncnc(NCc4cccs4)c3c2)c1	.	.	4.15µM*	9.28µM*	8.8%	.	1µM*	1.12µM*
CCC(C(=O)NCc1ccco1)n1nc(C)n2c(cc3occc32)c1=O (centres undefined)	-2.5%	1.5	0.2%	2.7%	-11.9%	-7.5	.	.
COc1ccc(NC(=O)c2cnn(-c3ccc(C)cc3)c2-n2cccc2)cc1Cl	.	.	.	.	10.9%	.	.	.
CN(Cc1ccco1)c1ncnc2ccc(-c3ccoc3)cc12	.	.	?	?	20µM*	.	0.251µM*	0.316µM*
CN(Cc1ccco1)c1ncnc2ccc(-c3ccccc3Cl)cc12	.	.	?	9.28µM*	-6.7%	.	10µM*	15.8µM*
Cn1ccc2cc(-c3ccc4ncnc(NCc5cccs5)c4c3)ccc21	.	.	5.22µM*	2.94µM*	-4.0%	.	14.1µM*	?
COc1ccc(NC(=O)CSc2ccc3nnc(-c4ccccn4)n3n2)c(OC)c1	7.9%	-1.8	?	?	8.7%	-5.1	.	.
c1cncc(-c2ccc3ncnc(NCc4cccs4)c3c2)c1	.	.	9.28µM*	?	0.7%	.	3.16µM*	7.08µM*
Cc1ccc(NCc2cccn2-c2nnc(N3CCC(C(=O)NCc4ccccc4C)CC3)s2)cc1	.	.	.	.	-7.0%	.	.	.
Cc1[nH]c(=O)[nH]c(=O)c1/C=N/NC(=O)[C@H](CC(C)C)NC(=O)OC(C)(C)C	18.6%	-3.8	-28.6%	-13.1%	-13.4%	-4.9	.	.
c1cncc(-c2ccc3ncnc(NCc4ccc5c(c4)OCO5)c3c2)c1	.	.	?	?	5.3%	.	7.08µM*	11.2µM*
COc1cccc(-c2ccc3ncnc(NCc4cccc(C)c4)c3c2)c1	.	.	3.7µM*	6.57µM*	10.7%	.	1.26µM*	1.78µM*
CCCOc1ccc(-c2nn(-c3ccccc3)cc2/C=C2\SC(N)=NC2=O)cc1	6.2%	1.4	-0.8%	?	-8.8%	21.9	.	.
Cn1ccc2cc(-c3ccc4ncnc(NCc5cccc(F)c5)c4c3)ccc21	.	.	3.7µM*	8.28µM*	1.8%	.	?	?
COc1ccc(CCN2CCCC(CN(C)Cc3cccc(OC)c3)C2)cc1 (centres undefined)	11.1%	4.9	?	?	5.4%	-2.5	.	.
CC1CCN(CCC(=O)Nc2ccc3c(c2)CCC3)CC1	-0.9%	-0.4	-9.0%	-2.4%	-1.7%	10.2	.	.
CCn1c(CNC(=O)c2cccs2)nnc1SCC(=O)Nc1cc(Cl)ccc1C	3.0%	2.0	?	?	-5.0%	3.9	.	.
O=C(NCCSCc1ccccc1)C1CCN(S(=O)(=O)Cc2ccccc2)CC1	.	.	.	.	0.1%	.	.	.
O=C(O)c1cc(-c2ccc3c(c2)OCCO3)n[nH]1	0.4%	-2.0	?	8.8%	11.2%	-13.1	.	.
Cc1ccsc1/C=N/NC(=O)CC(=O)NCC(C)C	.	-3.2	-18.8%	33.3%	8.9%	-11.1	.	.
COC(=O)c1c(NC(=O)c2ccc(S(=O)(=O)N3CCC(C)CC3)cc2)sc2c1CCN(C)C2	.	.	.	.	-0.4%	.	.	.
Fc1cccc(CNc2ncnc3ccc(-c4ccc5c(c4)OCO5)cc23)c1	.	.	2.94µM*	4.15µM*	-11.2%	.	0.141µM*	0.0891µM*

Compound activity (PubChem)
